Counter-ions that a name gives are not always drawn. ± gives the standard deviation of the averaged measurements.
Test system: mESC LDLR-Dup GFP reporter (SpCas9 MH-deletion repair)
Experiment: fraction of GFP+ cells relative to DMSO control (fold change); higher = more MH-deletion repair to in-frame LDLR (or more editing)
Settings: 2 µM; 7 days post-transfection

Structure (SMILES)	fraction of GFP+ cells
Nc1nc(OCC2CCCCC2)c2[nH]cnc2n1	0.88 ± 0.14
C[C@]1(c2nc3c(C(N)=O)cccc3[nH]2)CCCN1 [Veliparib (ABT-888)]	0.657 ± 0.19
CCCC(CCC)C(=O)O [Divalproex Sodium]	0.742 ± 0.1
Oc1nc(-c2ccc(C(F)(F)F)cc2)nc2c1CSCC2	0.752 ± 0.014
CC(C(=O)Nc1cccc(/N=C/c2c(O)ccc3ccccc23)c1)c1ccccc1 (centres undefined) [Salermide]	0.987 ± 0.56
Cc1nc(-c2cccnc2)sc1C(=O)Nc1ccccc1-c1cn2c(CN3CCOCC3)csc2n1	1.34 ± 0.54
C[C@H]1COc2c(N3CCN(C)CC3)c(F)cc3c(=O)c(C(=O)O)cn1c23 [Levofloxacin hydrate]	0.935 ± 0.12
Cc1cc([N+](=O)[O-])ccc1NS(=O)(=O)c1cc(Cl)ccc1Cl	1.64 ± 0.13
NC(=O)c1ccccc1 [Benzamide]	1.01 ± 0.07
Cn1c(=O)cc(C(=O)Nc2ccc3c(c2)OCCO3)c2ccccc21	0.931 ± 0.27
C=C1C(=O)O[C@@H]2/C=C(\C)CC/C=C(\C)CC[C@@H]12 [Costunolide]	1.22 ± 0.2
O=c1c(-c2ccc(O)cc2)coc2cc(O)ccc12 [Daidzein]	0.115 ± 0.039
CS(=O)(=O)c1ccc(-c2cnc(N)c(C(=O)Nc3ccccc3)n2)cc1	0.582 ± 0.061
O=c1[nH]c(C2CCCN2)nc2c1oc1ccc(Cl)cc12 (centres undefined)	1.11 ± 0.15
COc1nc(OCc2cccc(-c3ccccc3)c2C)ccc1CNCCNC(C)=O [bms202 (PD-1/PD-L1 inhibitor 2]	1.04 ± 0.3
O=c1ccc2cc3ccoc3cc2o1 [Psoralen]	1.11 ± 0.41
O=c1[nH]nc2c3c(cccc13)N=C(CN1Cc3ccccc3C1)N2	0.38 ± 0.041
CO[C@H]1/C=C/O[C@@]2(C)Oc3c(C)c(O)c4c(O)c(c(/C=N/N5CCN(C)CC5)c(O)c4c3C2=O)NC(=O)/C(C)=C\C=C\[C@H](C)[C@H](O)[C@@H](C)[C@@H](O)[C@@H](C)[C@H](OC(C)=O)[C@@H]1C [Rifampin]	2.38 ± 0.52
O=C(NCCN1CCOCC1)Nc1ccc(C(=O)/C=C/c2cccc(N3CCOCC3)n2)cc1	1.18 ± 0.16
O=C(Nc1ccc(O)c(C(=O)O)c1)c1cccc(NC(=O)c2ccco2)c1	1.66 ± 0.41

Structure (SMILES)	fraction of GFP+ cells
COc1cc(N2CCN(C)CC2)ccc1Nc1nccc(-c2cn(C)c3cnccc23)n1	0.577 ± 0.5
CC(=O)Nc1ccc(NC(=S)NC(=O)c2ccc(C(C)(C)C)cc2)cc1 [Tenovin-1]	0.623 ± 0.14
C=C(C)[C@@H]1CC[C@]2(C(=O)O)CC[C@]3(C)[C@H](CC[C@@H]4[C@@]5(C)CC[C@H](O)C(C)(C)[C@@H]5CC[C@]43C)[C@@H]12 [Betulinic acid]	0.997 ± 0.13
CC(C)(Oc1ccc(C(=O)c2ccc(Cl)cc2)cc1)C(=O)O [Fenofibric acid]	2.08 ± 0.55
NC(=O)c1nc(F)cnc1O [Favipiravir (T-705)]	0.826 ± 0.25
O=c1c(O)c(-c2ccc(O)c(O)c2)oc2cc(O)ccc12 [Fisetin]	1.39 ± 0.39
CN(C)/N=N/c1[nH]cnc1C(N)=O [Dacarbazine]	1.01 ± 0.49
CCn1cc(C(=O)O)c(=O)c2ccc(C)nc21 [Nalidixic acid]	1.08 ± 0.015
Cc1n[nH]c2ncc(C(=O)N3CCC[C@H]3c3ccc(Cl)cc3)cc12	1.35 ± 0.069
Cc1ncc([N+](=O)[O-])n1CCO [Metronidazole]	0.96 ± 0.35
N#Cc1cnc(Nc2cc(NC[C@H]3CNCCO3)c(C(F)(F)F)cn2)cn1	1.18 ± 0.1
O=C(Nc1cccc(Cl)c1)Nc1ncc(CCNc2ncnc3ccsc23)s1 [SNS-314 Mesylate]	0
Cc1nc(N(C)C(=O)Cc2ccc(-c3ccccn3)cc2)sc1S(N)(=O)=O [Pritelivir (BAY 57-1293)]	1.01 ± 0.22
O=C(CCCCCCC(=O)Nc1ccc([C@H]2O[C@@H](CSc3nc(-c4ccccc4)c(-c4ccccc4)o3)C[C@@H](c3ccc(CO)cc3)O2)cc1)NO [Tubacin]	0.972 ± 0.16
CSc1nc2cc(Cl)c(Oc3cccc(Cl)c3Cl)cc2[nH]1 [Triclabendazole]	1.67 ± 0.26
C=C1C(=O)O[C@H]2[C@H]1CC/C(C)=C/CC[C@@]1(C)O[C@@H]21 [(-)-Parthenolide]	0.606 ± 0.018
Nc1ccc(O)c(C(=O)O)c1 [Mesalamine]	0.933 ± 0.049
Nc1ccn(C[C@@H](CO)OCP(=O)(O)O)c(=O)n1 [Cidofovir]	1.02 ± 0.1
Cc1cn([C@H]2C[C@H](N=[N+]=[N-])[C@@H](CO)O2)c(=O)[nH]c1=O [Zidovudine]	1.09 ± 0.18
